{"source": "PubChem BioAssay (NCATS)", "note": "Records with an inconclusive call do not appear. A number with no mark means an inactive call. Calls of active or inactive are those of the source. The call rests on the fitted dose curve; in most records, active means well fitted curve in the direction sought with a large enough effect; inconclusive means small, poorly fitted or top-dose-only effect, or another doubt; inactive means no such curve, though single readings can be large; an effect the other way counts as inactive or inconclusive. Residues, ends and D or L forms follow the SMILES beside them. *: point of attachment. Cbz = O=C(OCc1ccccc1)*", "data": [{"biological_target": "Voltage-gated inwardly rectifying potassium channel KCNH2 (Homo sapiens) (UniProt Q12809)", "sequence (Q12809 whole entry, looked up)": "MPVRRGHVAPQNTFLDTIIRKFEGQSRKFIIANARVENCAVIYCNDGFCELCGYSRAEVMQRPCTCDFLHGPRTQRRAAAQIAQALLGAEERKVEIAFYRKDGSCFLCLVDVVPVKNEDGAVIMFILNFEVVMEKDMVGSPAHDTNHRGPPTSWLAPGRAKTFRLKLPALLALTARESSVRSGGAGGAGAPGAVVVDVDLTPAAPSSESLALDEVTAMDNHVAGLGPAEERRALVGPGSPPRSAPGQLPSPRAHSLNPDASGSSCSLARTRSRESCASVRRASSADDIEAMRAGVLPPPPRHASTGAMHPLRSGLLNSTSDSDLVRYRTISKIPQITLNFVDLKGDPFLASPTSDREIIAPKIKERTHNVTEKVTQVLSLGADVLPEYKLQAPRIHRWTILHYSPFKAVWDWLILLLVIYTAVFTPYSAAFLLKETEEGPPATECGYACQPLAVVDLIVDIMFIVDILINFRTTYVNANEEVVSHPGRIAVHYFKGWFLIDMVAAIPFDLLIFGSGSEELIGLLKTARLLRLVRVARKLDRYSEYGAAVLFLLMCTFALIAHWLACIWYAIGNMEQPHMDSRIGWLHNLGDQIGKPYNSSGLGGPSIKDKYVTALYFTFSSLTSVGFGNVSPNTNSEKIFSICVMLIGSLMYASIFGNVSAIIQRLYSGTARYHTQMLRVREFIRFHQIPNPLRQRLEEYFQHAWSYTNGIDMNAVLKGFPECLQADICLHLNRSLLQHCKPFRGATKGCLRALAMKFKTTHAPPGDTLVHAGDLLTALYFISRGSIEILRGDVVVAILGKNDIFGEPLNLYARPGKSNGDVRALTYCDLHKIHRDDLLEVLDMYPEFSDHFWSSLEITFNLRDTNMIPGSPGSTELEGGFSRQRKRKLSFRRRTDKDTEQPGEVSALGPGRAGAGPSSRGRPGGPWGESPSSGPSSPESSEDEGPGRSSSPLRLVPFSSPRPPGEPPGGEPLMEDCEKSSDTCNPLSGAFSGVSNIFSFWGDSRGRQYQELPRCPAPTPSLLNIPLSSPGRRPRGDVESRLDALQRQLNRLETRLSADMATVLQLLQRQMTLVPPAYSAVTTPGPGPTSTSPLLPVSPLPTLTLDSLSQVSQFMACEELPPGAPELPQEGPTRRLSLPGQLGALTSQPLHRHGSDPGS", "experiment": "qHTS Assay for Small Molecule Inhibitors of the Human hERG Channel Activity (AID 588834);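 further: lower thallium flux fluorescence means stronger hERG block; nearly all actives have a fitted effect of over 50% in size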; further: potency means the concentration at half of the fitted maximal effect; on activity change, negative = inhibition: top concentration of the series differs between compounds; on the % scale 0 is the no-effect control and ±100 the full control effect", "conditions": "U2OS BacMam hERG, FluxOR thallium flux fluorescence; series mostly up to 46.1 µM; activity change, negative = inhibition: at the top concentration", "procedure,_shortened": "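hERG block measured as reduced thallium-dye (FluxOR) fluorescence after stimulation buffer addition, read over 2 min. Cells were hERG-BacMam-transduced U2OS exposed to compound ~10 min […]; concentration-response fitted with Hill equation for AC50.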", "units": {"activity change, negative = inhibition": "%"}, "values": [{"smiles": "Cc1cccc(C2CN(C)CCc3c2cc(O)c(O)c3Cl)c1", "note": "(stereo not given)", "activity change, negative = inhibition": -9.33}, {"smiles": "O=c1[nH]c(=O)c2nc3ccccc3nc2[nH]1", "activity change, negative = inhibition": -17.6}, {"smiles": "NCCC1CCCC(CCN)N1", "note": "(stereo not given)", "activity change, negative = inhibition": -3.48}, {"smiles": "Oc1cc2c(cc1O)C(c1ccccc1)CNCC2", "note": "(stereo not given)", "Potency": "8.91 µM (active)"}, {"smiles": "O=C(O)/C(=C/c1c(C(=O)O)[nH]c2cc(Cl)cc(Cl)c12)c1ccccc1", "activity change, negative = inhibition": 1.7}, {"smiles": "O=C(O)Cc1c[nH]c2ccc(O)cc12", "activity change, negative = inhibition": -2.56}, {"smiles": "COc1ccc(CCN(C)CCc2ccc(OC)c(OC)c2)cc1OC", "Potency": "6.31 µM (active)"}, {"smiles": "NC1CONC1=O", "note": "(stereo not given)", "activity change, negative = inhibition": 9.43}, {"smiles": "CC(C)[C@H](NC(=O)OCc1ccccc1)C(=O)N[C@H](C=O)Cc1ccccc1", "note": "(Cbz-Val-Phe-aldehyde)", "activity change, negative = inhibition": 14.9}, {"smiles": "N#CC(=C(\\N)Sc1ccccc1N)/C(C#N)=C(/N)Sc1ccccc1N", "activity change, negative = inhibition": -20.6}, {"smiles": "CCn1c(=O)[nH]c2cc(Cl)c(Cl)cc21", "activity change, negative = inhibition": 2.82}, {"smiles": "O=C1Cc2c([nH]c3ccc(Br)cc23)-c2ccccc2N1", "activity change, negative = inhibition": 13.8}, {"smiles": "COc1cc2c(CCNC(C)=O)c[nH]c2cc1O", "activity change, negative = inhibition": 3.8}, {"smiles": "COc1cc(/C=C(\\C#N)C(=O)c2ccc(O)c(O)c2)cc(I)c1O", "activity change, negative = inhibition": -20.5}, {"smiles": "CCN1C(=O)C=CC1=O", "activity change, negative = inhibition": 4.09}, {"smiles": "NC(C(=O)N[C@@H]1C(=O)N2C(C(=O)O)=C(Cl)CS[C@H]12)c1ccccc1", "note": "(stereo not given in full)", "activity change, negative = inhibition": 7.03}, {"smiles": "O=c1ccn([C@@H]2O[C@H](COP(=O)(O)OP(=O)(O)O)[C@@H](O)[C@H]2O)c(=O)[nH]1", "activity change, negative = inhibition": 16.1}, {"smiles": "NCCCNCCCCNCCCN", "activity change, negative = inhibition": -1.29}, {"smiles": "C=CCN1CCc2c(cc(O)c(O)c2Cl)C(c2ccccc2)C1", "note": "(stereo not given)", "Potency": "7.94 µM (active)"}, {"smiles": "CCCc1c(-c2ccc(O)cc2)nn(-c2ccc(O)cc2)c1-c1ccc(O)cc1", "activity change, negative = inhibition": -2.45}, {"smiles": "CN(C)C(=O)/N=N/C(=O)N(C)C", "activity change, negative = inhibition": 18.6}, {"smiles": "NCC(O)c1ccc(O)c(O)c1", "note": "(stereo not given)", "activity change, negative = inhibition": -15.8}, {"smiles": "CNc1cc(NS(=O)(=O)c2ccc(N)cc2)nc(NC)n1", "activity change, negative = inhibition": 12}, {"smiles": "CCCCC[C@H](CC(=O)NO)C(=O)N[C@H](C(=O)N1CCC[C@H]1CO)C(C)C", "activity change, negative = inhibition": 27.8}, {"smiles": "O=C(O)C1CCCNC1", "note": "(stereo not given)", "activity change, negative = inhibition": -12.1}, {"smiles": "C=CCN1CCc2c(cc(O)c(O)c2Br)[C@@H](c2ccccc2)C1", "Potency": "7.08 µM (active)"}, {"smiles": "COC(=O)C1=C(C)NC(C)=C([N+](=O)[O-])C1c1ccccc1C(F)(F)F", "note": "(stereo not given)", "activity change, negative = inhibition": 5.55}, {"smiles": "Cn1c(=O)c2[nH]c(-c3ccc(S(=O)(=O)O)cc3)nc2n(C)c1=O", "activity change, negative = inhibition": 0.0369}, {"smiles": "C/C(=C\\c1ccc(C(=O)O)cc1)c1ccc2c(c1)C(C)(C)CCC2(C)C", "activity change, negative = inhibition": 3.73}, {"smiles": "Oc1ccc(Cn2cc[nH]c2=S)cc1", "activity change, negative = inhibition": 15.5}, {"smiles": "O=C(O)C1CCNCC1", "activity change, negative = inhibition": 11.1}, {"smiles": "CC(N)(C(=O)O)c1ccc(C(=O)O)cc1", "note": "(stereo not given)", "activity change, negative = inhibition": 16.3}, {"smiles": "Nc1ccc(CCNc2ncnc3c2ncn3C2OC(CO)C(O)C2O)cc1", "note": "(stereo not given)", "activity change, negative = inhibition": -20.2}, {"smiles": "CN(C)S(=O)(=O)c1ccc2c(c1)/C(=C/c1cc3c([nH]1)CCCC3)C(=O)N2", "Potency": "7.94 µM (active)"}, {"smiles": "NCCCCN", "activity change, negative = inhibition": 9.39}, {"smiles": "CCN(CC)CCOC(=O)c1cc(Cl)c(N)cc1OC", "activity change, negative = inhibition": -23.7}, {"smiles": "CC(=O)C(C)=O", "Potency": "inactive"}, {"smiles": "CCCN(CCc1ccccc1)C1CCc2c(O)cccc2C1", "note": "(stereo not given)", "Potency": "0.355 µM (active)"}]}, {"biological_target": "Glutaminase kidney isoform, mitochondrial (Homo sapiens) (UniProt O94925)", "sequence (O94925 whole entry, looked up, canonical isoform)": "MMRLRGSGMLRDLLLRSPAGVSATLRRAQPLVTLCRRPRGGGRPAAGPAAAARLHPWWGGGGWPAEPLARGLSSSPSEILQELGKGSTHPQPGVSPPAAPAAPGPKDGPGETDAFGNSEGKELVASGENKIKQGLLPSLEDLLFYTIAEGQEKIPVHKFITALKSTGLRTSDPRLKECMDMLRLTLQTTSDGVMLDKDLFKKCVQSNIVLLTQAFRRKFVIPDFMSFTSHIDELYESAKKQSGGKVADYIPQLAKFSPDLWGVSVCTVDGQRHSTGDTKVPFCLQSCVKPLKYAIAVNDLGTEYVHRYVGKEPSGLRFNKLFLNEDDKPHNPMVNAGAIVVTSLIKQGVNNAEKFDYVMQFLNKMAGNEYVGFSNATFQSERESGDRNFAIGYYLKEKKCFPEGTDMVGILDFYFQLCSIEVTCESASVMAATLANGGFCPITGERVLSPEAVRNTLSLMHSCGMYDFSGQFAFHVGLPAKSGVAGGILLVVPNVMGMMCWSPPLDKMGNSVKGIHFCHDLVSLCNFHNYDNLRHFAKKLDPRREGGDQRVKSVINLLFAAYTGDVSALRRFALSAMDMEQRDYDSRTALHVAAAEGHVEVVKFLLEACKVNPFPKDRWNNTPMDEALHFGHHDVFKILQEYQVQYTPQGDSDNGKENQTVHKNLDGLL", "experiment": "qHTS for Inhibitors of Glutaminase (GLS): LOPAC Validation (AID 624146); further: nearly all actives have a fitted effect of over 60% in size; further: potency means the concentration at half of the fitted maximal effect;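 on activity change, negative = inhibition: glutamate product detected by oxidase and peroxidase coupled Amplex red fluorescence gain; on the % scale 0 is the no-effect control and ±100 the full control effect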", "conditions": "glutaminase enzyme activity inhibition; series mostly up to 46.1 µM; activity change, negative = inhibition: at the top concentration", "procedure,_shortened": "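Enzyme dispensed in phosphate buffer (45 mM, pH 8.2, 0.02% Tween-20), compounds pinned in, then 1 mM L-glutamine solution and the glutamate oxidase–HRP–Amplex Red mix added; fluorescence read immediately and again after 30 min at room temperature.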", "units": {"activity change, negative = inhibition": "%"}, "values": [{"smiles": "O=c1[nH]c(=O)c2nc3ccccc3nc2[nH]1", "activity change, negative = inhibition": 35.4}, {"smiles": "NCCC1CCCC(CCN)N1", "note": "(stereo not given)", "activity change, negative = inhibition": -0.167}, {"smiles": "Oc1cc2c(cc1O)C(c1ccccc1)CNCC2", "note": "(stereo not given)", "Potency": "0.631 µM (active)"}, {"smiles": "O=C(O)Cc1c[nH]c2ccc(O)cc12", "Potency": "1.58 µM (active)"}, {"smiles": "COc1ccc(CCN(C)CCc2ccc(OC)c(OC)c2)cc1OC", "activity change, negative = inhibition": -7.62}, {"smiles": "CC(C)[C@H](NC(=O)OCc1ccccc1)C(=O)N[C@H](C=O)Cc1ccccc1", "note": "(Cbz-Val-Phe-aldehyde)", "activity change, negative = inhibition": -1.25}, {"smiles": "N#CC(=C(\\N)Sc1ccccc1N)/C(C#N)=C(/N)Sc1ccccc1N", "Potency": "12.6 µM (active)"}, {"smiles": "CCn1c(=O)[nH]c2cc(Cl)c(Cl)cc21", "activity change, negative = inhibition": -14}, {"smiles": "COc1cc2c(CCNC(C)=O)c[nH]c2cc1O", "Potency": "2 µM (active)"}, {"smiles": "CCN1C(=O)C=CC1=O", "activity change, negative = inhibition": -4.97}, {"smiles": "O=c1ccn([C@@H]2O[C@H](COP(=O)(O)OP(=O)(O)O)[C@@H](O)[C@H]2O)c(=O)[nH]1", "activity change, negative = inhibition": -9.19}, {"smiles": "NCCCNCCCCNCCCN", "activity change, negative = inhibition": -13.1}, {"smiles": "CCCc1c(-c2ccc(O)cc2)nn(-c2ccc(O)cc2)c1-c1ccc(O)cc1", "activity change, negative = inhibition": 150}, {"smiles": "CN(C)C(=O)/N=N/C(=O)N(C)C", "activity change, negative = inhibition": 38.3}, {"smiles": "NCC(O)c1ccc(O)c(O)c1", "note": "(stereo not given)", "activity change, negative = inhibition": 151}, {"smiles": "CNc1cc(NS(=O)(=O)c2ccc(N)cc2)nc(NC)n1", "activity change, negative = inhibition": -23.4}, {"smiles": "O=C(O)C1CCCNC1", "note": "(stereo not given)", "activity change, negative = inhibition": 4.4}, {"smiles": "COC(=O)C1=C(C)NC(C)=C([N+](=O)[O-])C1c1ccccc1C(F)(F)F", "note": "(stereo not given)", "activity change, negative = inhibition": -29.2}, {"smiles": "C/C(=C\\c1ccc(C(=O)O)cc1)c1ccc2c(c1)C(C)(C)CCC2(C)C", "activity change, negative = inhibition": -8.63}, {"smiles": "Oc1ccc(Cn2cc[nH]c2=S)cc1", "activity change, negative = inhibition": -69}, {"smiles": "O=C(O)C1CCNCC1", "activity change, negative = inhibition": -3.48}, {"smiles": "CC(N)(C(=O)O)c1ccc(C(=O)O)cc1", "note": "(stereo not given)", "activity change, negative = inhibition": -18.2}, {"smiles": "Nc1ccc(CCNc2ncnc3c2ncn3C2OC(CO)C(O)C2O)cc1", "note": "(stereo not given)", "activity change, negative = inhibition": -11.5}, {"smiles": "CN(C)S(=O)(=O)c1ccc2c(c1)/C(=C/c1cc3c([nH]1)CCCC3)C(=O)N2", "activity change, negative = inhibition": -21.4}, {"smiles": "NCCCCN", "activity change, negative = inhibition": -4.68}, {"smiles": "CCN(CC)CCOC(=O)c1cc(Cl)c(N)cc1OC", "activity change, negative = inhibition": -13.4}, {"smiles": "CC(=O)C(C)=O", "activity change, negative = inhibition": -11.2}]}]}
